Rows were chosen to be rich in hits. Some 11% of all compounds tested hit in one or more screens of this group.
PNC assembly inh – inhibitors of perinucleolar compartment assembly; PC3M PTB-GFP, PNC prevalence imaging, 16 h; hits give low values; activity change (PNC), negative = inhibition, % at 10 µM; 140,000 compounds, 3.1% hits;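 active = readout at or below -70, meaning at least 70% loss of cells showing the perinucleolar compartment, a nuclear body marking cancer cells; inconclusive = readout between -30 and a set limit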;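 note: plate controls were DMSO wells for no effect and camptothecin positive control wells for full effect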
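Read-out is percentage of cells bearing a perinucleolar compartment, from automated 20x imaging of fixed, Hoechst-stained PC3M PTB-GFP cells. Cells were seeded 4 h, then exposed 16 h to compound (23 nl of library stock) in duplicate plates.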
ALDH1A1 block – ALDH1A1 (human) enzyme inhibition. 220,000 compounds, 7.3% hits. Purified ALDH1A1, NADH fluorescence, propionaldehyde substrate. P00352. Potency, µM (titrated, usually from 75.3 µM), for the others: at the top dose activity, negative = inhibition, hits mostly inhibitors;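 note: potency is the fitted concentration of half-maximal effect; plate controls were no enzyme wells and a reference inhibitor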
Target sequence (P00352 whole entry, looked up): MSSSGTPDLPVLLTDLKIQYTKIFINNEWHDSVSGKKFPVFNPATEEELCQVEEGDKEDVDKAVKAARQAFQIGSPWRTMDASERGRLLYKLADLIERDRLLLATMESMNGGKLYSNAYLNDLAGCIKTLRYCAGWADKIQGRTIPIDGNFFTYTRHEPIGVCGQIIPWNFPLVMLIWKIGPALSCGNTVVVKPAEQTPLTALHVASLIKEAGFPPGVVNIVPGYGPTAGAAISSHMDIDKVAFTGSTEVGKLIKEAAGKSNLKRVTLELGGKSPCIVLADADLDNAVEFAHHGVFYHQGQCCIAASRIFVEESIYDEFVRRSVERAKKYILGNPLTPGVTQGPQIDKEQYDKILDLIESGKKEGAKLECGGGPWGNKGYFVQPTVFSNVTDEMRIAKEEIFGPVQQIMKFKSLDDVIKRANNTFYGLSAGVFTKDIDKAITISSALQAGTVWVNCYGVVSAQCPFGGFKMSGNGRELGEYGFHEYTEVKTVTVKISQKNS
HPGD block – blocks human HPGD enzyme activity | P15428 | purified HPGD, NADH fluorescence kinetic, PGE2 substrate | Potency, µM, without a hit: at the highest dose activity change, negative = inhibition, actives largely listed as inhibitors | 150,000 compounds, 4.3% hits; note: potency is the fitted concentration of half-maximal effect
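NADH formation kinetics: reaction with 30 uM PGE2 and 1 mM NAD+ (final), 20 nM enzyme, Tris-HCl pH 8 with Tween 20, after 15 min compound preincubation at room temperature. Fluorescence change, last versus first of five reads.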
Active calls of the source: *; ? = inconclusive; . = no result given; [ ] = another dose, or the depositor's remark. Unless noted, calls come from the whole dose curve; as a rule, active = well fitted inhibition curve with a large enough effect (not every such curve was filed as active); inconclusive = small, poorly fitted or top-dose-only effect, or another doubt; inactive = no such curve, though single readings can be large or run the other way. Unless noted, % is set by controls: 0 for no effect and ±100 for the full control effect.

SMILES	PNC assembly inh	ALDH1A1 block	HPGD block
Cc1ccc(O)c(C(=O)c2cnn(-c3ccccc3)c2)c1	26.4	-5.4%	3.55µM*
CC1CN(CC(=O)NN=C(c2ccccc2)c2ccccc2)CC(C)O1 (centres undefined)	.	1.4%	.
C=CCNc1nc(Nc2ccc([N+](=O)[O-])cc2)nc(N2CCCC2)n1	.	31.6µM*	.
O=S(=O)(Nc1ccc(Cl)cc1)c1ccc(N2CCOCC2)c(NC(=S)NCCN2CCOCC2)c1	.	8.91µM*	.
COc1cc(C2CC(=O)N(CC(=O)NCc3ccco3)c3ccccc3S2)cc(OC)c1OC (centres undefined)	38.5	?	4.0%
Cn1c(SCC(=O)NCCc2ccccc2)nnc1-c1ccco1	-16.7	13.6%	-9.7%
COc1ccc(NC(=O)c2cc(C(C)C)on2)cc1OC	3.2	?	-13.7%
COc1ccccc1NC(=O)COC(=O)c1ccc([N+](=O)[O-])s1	.	10µM*	.
NCC1O[C@H](O[C@@H]2C(O)[C@H](O[C@H]3OC(CO)C(O)C(N)C3O)[C@@H](N)C[C@H]2N)[C@@H](N)CC1O (some centres undefined)	.	-11.7%	-9.5%
COc1ccc(CCNC(=O)CCCn2c(SCC(N)=O)nc3cc4c(cc3c2=O)OCO4)cc1OC	.	-8.7%	.
O=C(COc1ccc(Br)cc1)N/N=C1\SCC(=O)N1c1ccc(F)cc1	14.9	-4.2%	1.6%
[O-][N+]1(CC[N+]2([O-])CCCCC2)CCCCC1	.	-0.4%[13.5 µM]	-8.0%
Cc1ccc(-c2cc(C(=O)N/N=C/c3cccnc3)n[nH]2)o1	-106.2*	-6.3%	0.0%
CCc1cccc(CC)c1NC(=S)NCCc1c(C)[nH]c2ccccc12	-14.0	-8.0%	-4.2%
CC1(C)CC(=O)C2=C(C1)N(c1cccnc1)C(N)=C(C#N)C2c1cccs1 (centres undefined)	0.0	22.4µM*	-26.1%
CSc1cccc(NC(=O)CCC(=O)O)c1	2.8	1.1%	-9.3%
ClCC1CN(Cc2ccccc2Cl)CCO1 (centres undefined)	.	-0.4%	.
COc1ccc(C(=O)Nc2ccc3c(c2)nc2n3CCSC2)cc1	12.9	?	?
Cc1nn(-c2ccccc2)c(Cl)c1C(=O)NCc1cccs1	?	-1.4%	10µM*
Cc1c(N=Cc2ccc[nH]2)c(=O)n(-c2ccccc2)n1C	36.7	12.6µM*	?
COCCCNC(=O)CN(c1cc([N+](=O)[O-])ccc1OC)S(C)(=O)=O	.	4.2%	.
Cn1nnnc1SCCNCc1cc(Cl)ccc1OCc1ccccc1	-3.3	12.6µM*	-3.6%
CC(C)Cc1nc2oc3c(N4CCN(C)CC4)ncnc3c2c2c1CCCC2	?	-0.3%	-0.6%
CCC1CCCCN1C(=S)NC(=O)c1ccc([N+](=O)[O-])cc1 (centres undefined)	11.3	35.5µM*	-17.1%
CCOC(=O)c1cc(-c2cccnc2)nn1-c1ccccc1	.	-7.6%	.
SMILES	PNC assembly inh	ALDH1A1 block	HPGD block
CCN1CCCC1Cn1c(-c2ccccc2)nc2c(N(CCOC)CCOC)nc(C)nc21 (centres undefined)	.	?	-24.5%
COc1ccc(NC(=O)c2ccc3c(SCC(=O)O)c4c(nc3c2)CCCC4)c(OC)c1	.	7.94µM*	.
Cc1cc(C)nc(SCNC(=O)c2ccc(F)cc2)n1	47.8	4.5%	14.1µM*
CC(=O)c1ccc(-c2cccc(-c3cc(=O)oc4ccc(C(C)(C)C)cc34)c2)cc1	.	6.2%	-18.7%
CC(C(=O)Nc1cccnc1)n1cc([N+](=O)[O-])cn1 (centres undefined)	.	14.3%	.
OC(CNCc1ccccc1C(F)(F)F)C(F)(F)F (centres undefined)	.	1.6%	.
COc1ccc(C2SCCN2S(=O)(=O)c2ccc(NC(C)=O)cc2)cc1 (centres undefined)	-28.7	-11.9%	-12.9%
COc1ccc(N2C(=O)C(CC(=O)Nc3ccc(F)cc3)N(CCc3ccc(OC)c(OC)c3)C2=O)cc1 (centres undefined)	.	-2.5%	.
CO[C@@H]1COC(=O)[C@H](CCSC)NC(=O)C/C=C\[C@@H](C)COC(=O)[C@@H]2CCCN2C(=O)C/C=C\[C@H]1C	.	0.1%[13.5 µM]	.
O=C(Nc1cccc(NC(=S)NC(=O)c2cccs2)c1)c1ccccc1	-26.3	?	-10.2%
Cc1ccccc1OCc1nnc(SCC(=O)Nc2ccc3nc(SCC(=O)NC(C)(C)C)sc3c2)n1C	-13.3	?	-17.3%
Cc1ccccc1-n1c(SCC(=O)c2cc(C)n(C)c2C)nnc1-c1cccnc1	-5.5	?	25.1µM*
C=CCn1c(COc2ccccc2F)nnc1SCCN1C(=O)c2ccccc2C1=O	-22.1	-6.2%	-3.2%
O=C1CC(N2CCC(Cc3ccccc3)CC2)C(=O)N1CCc1ccccc1 (centres undefined)	28.1	2.24µM*	-17.3%
COC(=O)c1ccc(C(NC(=O)OCc2ccccc2)/C(I)=C/[C@@H](C)C(=O)NCc2ccc(C)o2)cc1 (some centres undefined)	.	28.2µM*	-27.1%

High-throughput results from PubChem BioAssay.
